Laboratory results published in PubChem BioAssay (NCI).
This is part of a sample that, as a whole, favours compounds with a hit. Of some 83,000 tested, about 20% had one in any assay.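 How to read the values: 0–100, growth inhibition (40 = 60% inhibited); 0, no net growth; -100 to 0, cell death (-40 = 40% of starting cells died; -100 = all dead).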 Values without a mark were called inactive. Active and inactive are the calls of the source.

test system: U251 CNS; assay: NCI-60 one-dose screen, 48 h (100 = growth as untreated, 0 = no growth, -100 = all killed); settings: 10 µM unless noted
Method: Growth inhibition of the U251 human tumor cell line is measured as a screen for anti-cancer activity. Cells are grown in 96 well plates and exposed to the test compound for 48 hours. Compounds are tested at a single concentration, which is 10^-5 M for most compounds. The reported endpoint is percent growth (GI% or GIPRCNT), where numbers from 0 - 100% represent growth inhibition, and numbers from -100% - 0 represent cell death. For example, a value of 40 represents 60% growth inhibition. A value of 0 means no net growth occurred over the course of the experiment. A value of -40 indicates 40% of cells at the beginning of the experiment died by the end of the experiment. A value of -100 means all cells are dead at the end of the experiment.
NCI-60 Human Tumor Cell Lines Screen was performed using the standard one-dose NCI protocol, which is described in more detail at https://dtp.cancer.gov/discovery_development/nci-60/default.htm.
Compounds with GIPRCNT values below 10 were considered active. Activity score was based on GIPRCNT using the following formula: […]
Score is 0 for GIPRCNT values of 100 or above, 50 for GIPRCNT values of 0, and 100 for GIPRCNT values of -100.

| SMILES | growth |
| --- | --- |
| Nc1ccc(Oc2ccccc2)c(Cl)c1 | 84.1% |
| S=C(S)OCN1CCOCC1 | 40.9% |
| O=[N+]([O-])/C(=C/c1ccccc1)c1ccccc1 | 97.4% |
| CCSc1nc2ccccc2o1 | 101% |
| C/C(=N/NC(N)=S)c1ccc(C)cc1 | 84.9% |
| O=[N+]([O-])CC(O)c1ccccc1 (stereo not given) | 98.7% |
| O=[N+]([O-])c1ccc(C2N(Cc3ccc(Cl)cc3)CCN2Cc2ccc(Cl)cc2)cc1 | 87.6% |
| CCCCCCCCCCCC[S+](C)CC(=O)[O-] (stereo not given) | 43.7% |
| COc1ccc2c(c1OC)OCC(CN(C)C)C2=O (stereo not given) | 103% |
| COc1ccc2nc3cc([N+](=O)[O-])ccc3c(NNc3ccccc3)c2c1 | 29.1% |
| O=C1C=Cc2ccccc2/C1=C/c1nc(-c2ccccc2)oc1O | 95% |
| O=C1C(=O)c2cccnc2-c2ncccc21 | -91.5% (active) |
| O=[N+]([O-])c1ccc(C(Br)c2ccc([N+](=O)[O-])cc2)cc1 | 88.6% |
| Clc1ccc(Cc2nc3ccccc3s2)cc1 | 79.4% |
| c1csc(-c2[nH]nc3c2CCc2ccccc2-3)c1 | 78.1% |
| COC(=O)C(=[N+]=[N-])C(=O)c1ccc([N+](=O)[O-])o1 | 88.7% |
| Cc1ccccc1N=C(N)Nc1ccccc1C (tested in a mixture with another compound) | 84% |
| O=C(O)c1ccc2c(c1)C(=O)c1ccccc1C2=O | 98.9% |
| Oc1c(Cl)cc(Cl)cc1C(c1cc(Cl)cc(Cl)c1O)C(Cl)(Cl)Cl | 4.24% (active) |
| CCCCCCC1N=C(N)N=C(N)N1c1cccc(Cl)c1 (stereo not given) | 33.6% |

| SMILES | growth |
| --- | --- |
| C/C(=N\NC(=S)N1CC2CCC(CC2)C1)c1ccccn1 | 5.52% (active) |
| COc1ccc2nc3cc(Cl)ccc3c(NCCCCCN3CCCCC3)c2c1 | -74.5% (active) |
| Cc1cc(=O)oc2cc(O)cc(O)c12 | 107% |
| CC(O)C(O)C(O)C(O)C(O)C(=O)NNc1ccccc1 (stereo not given) | 97.6% |
| CCCCCCCCCCCC(=O)OC(C)C(=O)NCCCC (stereo not given) | 93.7% |
| O=C/C=C/c1ccc([N+](=O)[O-])cc1 | 95.5% |
| Cc1cc2cccnc2c2ncccc12 | 17.2% |
| Oc1ccc(Cl)cc1Cc1cc(Cl)ccc1O | 34.8% |
| CCN1CCCC(Nc2cc(C)nc(/N=C(/N)Nc3ccc(Cl)c(Cl)c3)n2)C1 (stereo not given) | -82.4% (active) |
| NC(=S)N/N=C/c1ncccc1O | 25.4% |
| O=C(Cc1nc2cc(Cl)c(Cl)cc2nc1CC(=O)c1cccnc1)c1cccnc1 | 89.3% |
| CCOc1ccc(C(C[N+](=O)[O-])Sc2ccccc2N)cc1 (stereo not given) | 9.82% (active) |
| CN(C)c1ccc(C(=C2C=CC(=[N+](C)C)C=C2)c2ccc(N(C)C)cc2)cc1 | -87.9% (active) |
| CC(C)N=C(N)/N=C(\N)Nc1ccc2ccc3ccccc3c2c1 | -67.9% (active) |
| CCCCCCCCCCCC[n+]1ccccc1 (tested in a mixture with another compound) | -24.1% (active) |
| S=C1SCN(Cc2cccs2)CN1Cc1cccs1 | 95.6% |
| S=C=Nc1ccc(N2CCOCC2)cc1 | 97.6% |
| CCC1C[N+]2=C(c3cc(OC)c(OC)cc3CC2)c2c1cc1n2CCc2cc(OC)c(OC)cc2-1 (stereo not given) | 22.7% |
| COc1cc(/C=C/C(=O)CC(=O)/C=C/c2ccc(O)c(OC)c2)ccc1O | 18.5% |
| COc1cccc2c1C(=O)c1c(O)c3c(c(O)c1C2=O)C[C@@](O)(C(=O)CO)C[C@@H]3OC1CC(OC(C)=O)C(OC(C)=O)C(C)O1 (stereo not given in full) | -42.9% (active) |
